Experimental data taken from the supplement of paper PMC10515830.
Where a name gives a salt, the structure may show the parent alone.

Columns and labels:
Details in all cases: 10 µM; exposure time 6 h
[1] = system: Danio rerio larvae (5 dpf); assay: difference in excitability vs DMSO (percentage points); higher = more excitable than DMSO
Summary of the method: (§1)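 Wild-type 5 dpf zebrafish larvae in 96-well plates were given 100 µL egg water containing library compound at 10 µM final for 6 h. After 3 h of exposure, plates at 28.5 ℃ were photographed every 6 s during a 3-h programme of moving lines and 100 ms, 400Hz tones. Z-LaP Tracker (a DeepLabCut model) quantified each behaviour, averaged over 48 larvae per compound. Values are the compound mean minus the DMSO-vehicle control, in percentage points.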

[2] = system: Danio rerio larvae (5 dpf); assay: difference in startle response vs DMSO (percentage points); higher = stronger startle than DMSO
Summary of the method: as §1

[3] = system: Danio rerio larvae (5 dpf); assay: difference in activity during first hour vs DMSO (percentage points); higher = more activity than DMSO
Summary of the method: as §1

[4] = system: Danio rerio larvae (5 dpf); assay: difference in habituation to acoustic stimuli vs DMSO (percentage points); higher = more habituation than DMSO
Summary of the method: as §1

[5] = system: Danio rerio larvae (5 dpf); assay: difference in combined optomotor response to red, green and blue moving lines vs DMSO (percentage points); higher = stronger optomotor response than DMSO
Summary of the method: as §1

Compound	difference in excitability [1]	difference in startle response [2]	difference in activity during first hour [3]	difference in habituation to acoustic stimuli [4]	difference [5]
CC(C)OC(=O)CCC/C=C\C[C@@H]1[C@@H](/C=C/C(F)(F)COc2ccccc2)[C@H](O)C[C@@H]1O [Tafluprost]	10.1	-0.187	-16	12.5	-4.17
Cc1ccc([C@@H]2O[C@H](CO)[C@@H](O)[C@H](O)[C@H]2O)cc1Cc1ccc(-c2ccc(F)cc2)s1 [Canagliflozin]	1.05	-3.92	3.63	3.27	5.53
Cc1ccc(O)c([C@H](CCN(C(C)C)C(C)C)c2ccccc2)c1 [Tolterodine (tartrate)]	11.1	-0.221	-20.3	-5.38	-10.6
C/C(O)=C(\C#N)C(=O)Nc1ccc(C(F)(F)F)cc1	5.48	1.5	-4.86	6.45	3.09
O=C(O)c1cc(-c2ccc(F)cc2F)ccc1O [Diflunisal]	1.22	5.89	15.2	-3.92	6.8
O=C(O)c1cc(/N=N/c2ccc(S(=O)(=O)Nc3ccccn3)cc2)ccc1O [Sulfasalazine]	11.1	2.87	12.9	-2.35	4.25
C[C@@H]1C[C@H]2[C@@H]3CCC4=CC(=O)C=C[C@]4(C)[C@@]3(F)[C@@H](O)C[C@]2(C)[C@H]1C(=O)CO [Desoximetasone]	2.03	4.16	-4.98	2.48	0.705
O=C(NCC1CCCCN1)c1cc(OCC(F)(F)F)ccc1OCC(F)(F)F (stereo not given) [Flecainide (acetate)]	6.44	-12.4	-19.1	-11	-18.8
CN(C)CCC[C@@]1(c2ccc(F)cc2)OCc2cc(C#N)ccc21 [Escitalopram]	12.5	-1.37	-18.9	1.61	1.8
CCCN(CCC)S(=O)(=O)c1ccc(C(=O)O)cc1 [Probenecid]	-3.91	4.06	8.09	3.84	9.2
C#CCN[C@@H]1CCc2ccccc21 [Rasagiline]	3.5	1.96	10.2	4.46	6.27
Cc1ccc(C(=O)Nc2ccc(CN3CCN(C)CC3)c(C(F)(F)F)c2)cc1C#Cc1cnc2cccnn12 [Ponatinib]	7.08	-6.04	-11	-7.62	-12.5
COC(=O)N[C@H](C(=O)N1CCC[C@H]1c1ncc(-c2ccc(-c3ccc(-c4cnc([C@@H]5CCCN5C(=O)[C@@H](NC(=O)OC)C(C)C)[nH]4)cc3)cc2)[nH]1)C(C)C [Daclatasvir]	18.7	2.15	-4.26	0.308	-0.609
COc1ccc2[nH]c([S@@+]([O-])Cc3ncc(C)c(OC)c3C)nc2c1 [Esomeprazole Magnesium]	8.33	7.11	4.64	-0.745	5.95
CNNCc1ccc(C(=O)NC(C)C)cc1 [Procarbazine (hydrochloride)]	0.724	-0.558	6.39	-5.35	4.87
CN(C)CCOC(=O)C(c1ccccc1)C1(O)CCCC1 (stereo not given) [Cyclopentolate (hydrochloride)]	-10.4	-4.29	-7.59	-2.76	-2.74
CCCCC(=O)N(Cc1ccc(-c2ccccc2-c2nnn[nH]2)cc1)[C@H](C(=O)O)C(C)C [Valsartan]	-0.389	4.11	2.08	-3.08	3.88
CCN(CCO)CCCC(C)Nc1ccnc2cc(Cl)ccc12 (stereo not given) [Hydroxychloroquine (sulfate)]	10.2	0.589	-2.91	4.81	-3.68
Nc1nc2[nH]cc(CCc3ccc(C(=O)N[C@@H](CCC(=O)O)C(=O)O)cc3)c2c(=O)[nH]1 [Pemetrexed (sodium salt hydrate)]	7.7	-0.109	-1.67	4.63	5.29
C[C@H]1C[C@H]2[C@@H]3CCC4=CC(=O)C=C[C@]4(C)[C@@]3(F)[C@@H](O)C[C@]2(C)[C@@]1(O)C(=O)CO [Betamethasone]	19.9	8.22	-16.1	3.7	5.5
COC(=O)[C@H](c1ccccc1Cl)N1CCc2sccc2C1 (racemic) [(±)-Clopidogrel (hydrochloride)]	11.3	3.2	-4.36	-3.13	8.08
Nc1ncn([C@H]2C[C@H](O)[C@@H](CO)O2)c(=O)n1 [Decitabine]	-2.79	-4.56	-0.853	0.137	4.38

Compound	difference in excitability [1]	difference in startle response [2]	difference in activity during first hour [3]	difference in habituation to acoustic stimuli [4]	difference [5]
OC(CCN1CCCCC1)(c1ccccc1)C1CC2C=CC1C2 (stereo not given) [Biperiden (hydrochloride)]	9.71	-7.39	-0.127	-10.7	-2.85
COc1cc2nc(N3CCN(C(=O)C4CCCO4)CC3)nc(N)c2cc1OC (stereo not given) [Terazosin (hydrochloride)]	18.5	10.8	-10.2	1.1	13.9
CCS(=O)(=O)N1CC(CC#N)(n2cc(-c3ncnc4[nH]ccc34)cn2)C1 [Baricitinib]	7.57	-3.92	10.9	-5.36	5.99
CCCCNc1cc(C(=O)O)cc(S(N)(=O)=O)c1Oc1ccccc1 [Bumetanide]	5.57	-2.75	5.52	-3.24	3.54
C[C@H](N[C@@H](CCc1ccccc1)C(=O)O)C(=O)N1CCC[C@H]1C(=O)O [Enalaprilat (hydrate)]	-0.583	-2.87	9.36	1.38	1.55
COC[C@H]1C[C@@H](c2nc(-c3ccc4c(c3)COc3cc5c(ccc6nc([C@@H]7CC[C@H](C)N7C(=O)[C@@H](NC(=O)OC)C(C)C)[nH]c65)cc3-4)c[nH]2)N(C(=O)[C@H](NC(=O)OC)c2ccccc2)C1 [Velpatasvir]	10.1	2.08	2	-1.59	0.589
COc1cccc2c1C(=O)c1c(O)c3c(c(O)c1C2=O)C[C@@](O)(C(C)=O)C[C@@H]3O[C@H]1C[C@H](N)[C@H](O)[C@H](C)O1 [Daunorubicin (hydrochloride)]	19.8	4.36	-3.27	5.5	-1.09
C#C[C@]1(O)CC[C@H]2[C@@H]3CCC4=CC(=O)CC[C@@H]4[C@H]3CC[C@@]21CC [Levonorgestrel]	2.02	-3.01	-12.7	-0.397	3.05
CO[C@H]1/C=C/O[C@@]2(C)Oc3c(C)c(O)c4c(O)c(c(/C=N/N5CCN(C6CCCC6)CC5)c(O)c4c3C2=O)NC(=O)/C(C)=C\C=C\[C@H](C)[C@H](O)[C@@H](C)[C@@H](O)[C@@H](C)[C@H](OC(C)=O)[C@@H]1C [Rifapentine]	24.8	-0.153	-3.15	6.16	6.78
CCc1c(Cl)c(O)c(Cl)c(O)c1C(=O)O[C@H]1[C@H](O)[C@H](OC)[C@H](OCC2=CC=CC[C@H](O)C(C)=C[C@H](CC)[C@@H](O[C@@H]3OC(C)(C)C(OC(=O)C(C)C)[C@H](O)[C@@H]3O)C(C)=CC(C)=CC[C@@H]([C@@H](C)O)OC2=O)O[C@@H]1C (stereo not given in full) [Fidaxomycin]	1.12	8.11	12.6	4.21	4.75
Nc1nc(-n2cc(C(=O)O)c(=O)c3cc(F)c(N4CC(O)C4)c(Cl)c32)c(F)cc1F [Delafloxacin]	14.4	12.8	-8.49	7.81	9.67
Cc1c(OCC(F)(F)F)ccnc1C[S+]([O-])c1nc2ccccc2[nH]1 (stereo not given) [Lansoprazole]	8.61	-2.87	1.57	-2.95	6.61
O=C(O)P(=O)(O)O [Foscarnet (sodium salt)]	-6.03	6.15	20.9	-1.07	4.77
Cc1cc(C#N)cc(C)c1Oc1nc(Nc2ccc(C#N)cc2)nc(N)c1Br [Etravirine]	-2.94	0.144	10.9	-5.6	7.48
Nc1nc2c(c(=O)[nH]1)N(C=O)C(CNc1ccc(C(=O)NC(CCC(=O)O)C(=O)O)cc1)CN2 (racemic) [DL-Folinic Acid (calcium salt)]	-0.743	2.87	8.84	0.082	5.53
CCC(C)n1ncn(-c2ccc(N3CCN(c4ccc(OCC5COC(Cn6cncn6)(c6ccc(Cl)cc6Cl)O5)cc4)CC3)cc2)c1=O (stereo not given) [Itraconazole]	15.4	-0.629	-2.15	-5.43	4.73
N=C(N)c1ccc(OCCCCCOc2ccc(C(=N)N)cc2)cc1 [Pentamidine]	17	5.88	-2.12	0.725	5.19
Cc1nnc(C(=O)NC(C)(C)c2nc(C(=O)NCc3ccc(F)cc3)c(O)c(=O)n2C)o1 [Raltegravir (potassium salt)]	-0.288	1.86	0.698	-5.1	5.8
CCCNCC(O)COc1ccccc1C(=O)CCc1ccccc1 (stereo not given) [Propafenone (hydrochloride)]	14.4	-3.28	8.84	0.424	6.51
Cc1cc2nc3c(=O)[nH]c(=O)nc-3n(C[C@H](O)[C@H](O)[C@H](O)COP(=O)(O)O)c2cc1C [Riboflavin 5'-monophosphate (sodium salt hydrate)]	-1.24	-0.41	13.4	5.95	-0.41
CN1CCN(CCCN2c3ccccc3Sc3ccc(C(F)(F)F)cc32)CC1 [Trifluoperazine (hydrochloride)]	11.8	-1.73	23.8	-10.9	-0.14
CC1(C)O[C@@H]2C[C@H]3[C@@H]4C[C@H](F)C5=CC(=O)CC[C@]5(C)[C@H]4[C@@H](O)C[C@]3(C)[C@]2(C(=O)CO)O1 [Flurandrenolide]	7.97	0.156	1.93	0.924	5.73
